Reference: the supplement of paper PMC8253809

Experiments:
Experiment in all cases: growth inhibition (% activity, log2 RLU normalised to DMSO / staurosporine); higher = more growth inhibition
Conditions in all cases: 33 µM
[1] = test system: DIPGX29 (H3.3 K27M diffuse intrinsic pontine glioma line)
Procedure, shortened: (§1)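 Approved drugs were tested in triplicate at a single final concentration of about 33 μM for 7 days at 37 °C, 5% CO2, on pHGG cell lines and H9-derived neural stem cells. Readout was CellTiter-Glo luminescence, log2-transformed and scaled per plate to % activity between solvent and positive control wells. The median over replicates gives the growth-inhibition value.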

[2] = test system: DIPGX37 (H3.3 K27M diffuse intrinsic pontine glioma line)
Procedure, shortened: as §1

[3] = test system: DIPGX7 (H3.3 K27M diffuse intrinsic pontine glioma line)
Procedure, shortened: as §1

[4] = test system: DIPGX9 (diffuse intrinsic pontine glioma line)
Procedure, shortened: as §1

[5] = test system: HGGX39 (paediatric high-grade glioma line)
Procedure, shortened: as §1

[6] = test system: HGGX6 (H3.3 G34R paediatric high-grade glioma line)
Procedure, shortened: as §1

[7] = test system: HNSC
Procedure, shortened: as §1

[8] = test system: SUDIPGIV (diffuse intrinsic pontine glioma line)
Procedure, shortened: as §1

[9] = test system: SUDIPGVI (diffuse intrinsic pontine glioma line)
Procedure, shortened: as §1

[10] = test system: SUDIPGXIII (diffuse intrinsic pontine glioma line)
Procedure, shortened: as §1

SMILES | growth inhibition [1] | growth inhibition [2] | growth inhibition [3] | growth inhibition [4] | growth inhibition [5] | growth inhibition [6] | growth inhibition [7] | growth inhibition [8] | growth inhibition [9] | growth inhibition [10]
Cc1cc(NC(=O)C2=C(O)c3ccccc3S(=O)(=O)N2C)no1 | -3.22% | -1.66% | -1.69% | -3.17% | -4.59% | -4.04% | 7.58% | -5.37% | -10.5% | -0.431%
COC(=O)C1=C(C)NC(C)=C(C(=O)OC)C1c1ccccc1[N+](=O)[O-] | -2.53% | -2.53% | 0.0754% | 3.5% | -0.258% | -0.288% | 8.49% | -2.66% | -7.47% | -0.486%
CC(C)NCC(O)COc1ccc(COCCOC(C)C)cc1 (stereo not given) | -3.23% | -0.456% | -0.461% | -0.782% | -1.74% | -3.85% | -7.27% | -3.11% | -2.42% | -1.46%
CC[N+](CC)(CC)CCOc1cccc(OCC[N+](CC)(CC)CC)c1OCC[N+](CC)(CC)CC | 2.95% | 4.13% | 2.35% | 3.16% | 2.47% | 0.26% | 1.9% | -0.653% | 3.43% | -2.39%
C#Cc1cccc(Nc2ncnc3cc(OCCOC)c(OCCOC)cc23)c1 | 4.75% | 0.211% | 3.55% | 2.64% | 5.69% | 6.15% | 20.9% | -5.33% | 3.91% | 1.17%
CCOc1ccc(NC(C)=O)cc1 | 1.41% | 1.55% | 3.09% | 2.76% | 2.76% | -0.142% | 47.6% | 2.49% | -4.96% | 1.58%
CCOCC(O)COc1ccc(NC(=O)CC[S+](C)C)cc1 (stereo not given) | -1.2% | -0.984% | -0.388% | 0.757% | -1.5% | -2.39% | -2.31% | -1.12% | -0.872% | 0.764%
CNC[C@H](O)[C@@H](O)[C@H](O)[C@H](O)CO | 1.22% | 3.72% | 2.92% | 1.9% | 4.71% | 1.37% | 3.01% | 2.28% | 3.8% | -1.42%
CC1(C)Cc2c(-c3ccccc3)c(-c3ccc(Cl)cc3)c(CC(=O)O)n2C1 | 1.89% | 3.9% | 3.38% | 1.48% | 2.51% | -0.994% | 8.73% | 1.41% | 1.99% | 1.12%
CC(=O)O[C@H]1C[C@@H]2CC[C@@H]3[C@H](CC[C@@]4(C)[C@H]3C[C@H]([N+]3(C)CCCCC3)[C@@H]4OC(C)=O)[C@@]2(C)C[C@@H]1N1CCCCC1 | 0.923% | -0.759% | 1.01% | 1.13% | 1.15% | -0.813% | 1.96% | -0.377% | 1.82% | -0.269%
CC(C)NCC(O)c1cc(O)cc(O)c1 (stereo not given) | -0.101% | 1.67% | 1.75% | 1.82% | 2.87% | -1.68% | 27.3% | 2.27% | -0.181% | -0.215%
CO[C@@]1(NC(=O)C(C(=O)O)c2ccc(O)cc2)C(=O)N2C(C(=O)O)=C(CSc3nnnn3C)CO[C@@H]21 (stereo not given in full) | -1.75% | -0.992% | -0.554% | -0.636% | -0.0428% | 0.31% | -3.08% | -1.1% | 0.787% | -4.5%
CNC(=O)c1cc(Oc2ccc(NC(=O)Nc3ccc(Cl)c(C(F)(F)F)c3)cc2)ccn1 | 35.1% | 67.2% | 28.2% | 25.6% | 50.7% | 32% | 76.1% | 41.2% | 60.7% | 69.3%
CC1(C)O[C@@H]2C[C@H]3[C@@H]4CCC5=CC(=O)C=C[C@]5(C)[C@@]4(F)[C@@H](O)C[C@]3(C)[C@]2(C(=O)CO)O1 | 1.92% | 0.771% | -0.242% | 4.15% | 2.88% | 0.928% | -2.22% | -0.618% | 1.71% | 0.942%
Nc1nc2[nH]cnc2c(=S)[nH]1 | 23.3% | 12.5% | 5.75% | 17.2% | 25% | 18.7% | 63.7% | 42.5% | -1.02% | 2.55%
CCCSc1nc(N[C@@H]2C[C@H]2c2ccc(F)c(F)c2)c2nnn([C@@H]3C[C@H](OCCO)[C@@H](O)[C@H]3O)c2n1 | 2.23% | 3.23% | 4.99% | 1.97% | 5.25% | 1.74% | 20.6% | 3.4% | 3.52% | 0.841%
Cc1cccc(CN2CCN(C(c3ccccc3)c3ccc(Cl)cc3)CC2)c1 (stereo not given) | 6.1% | 6.46% | 7.93% | 8.12% | 6.5% | 7.41% | 3.84% | 25.4% | 4.9% | 4.67%
O.O=[Si]=O.O=[Si]=O.O=[Si]=O.O=[Si]=O.[O]=[Mg].[O]=[Mg].[O]=[Mg] | -0.0369% | -0.00885% | -1.3% | 0.668% | 1.22% | 0.613% | -1.22% | 0.589% | 0.8% | 0.62%
CNCCCC12CCC(c3ccccc31)c1ccccc12 | -1.06% | -0.189% | 1.34% | -1.84% | -0.798% | -0.808% | 27.6% | -1.99% | -4.58% | 0.908%
O=C(O)c1cc(/N=N/c2ccc(O)c(C(=O)O)c2)ccc1O | -0.786% | 0.929% | 0.432% | 0.755% | 1.33% | 0.125% | 11.3% | -0.724% | -2.65% | 0.343%
